Several values for one entry are separate records, joined by “and”; a condition that tells them apart may be missing. Equal values may be shown once. The whole screen tested about 5,500 compounds, of which about 2,000 (36%) were called active. Roughly 18% stayed inconclusive and do not appear here. No stated cut-off is given here; in the data, active means normalized growth mostly below about 0.91 (no sharp cut-off); inconclusive means no clear call, values can overlap the other calls; inactive means mostly above about 0.92. This is one part of the list.
Assay: chemical genetic growth profiling, strain panel (AID 1159580);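 further: tested at 20 µM; growth read once vehicle control cultures reached saturation at 30 °C; 1 = growth at the plate median or of vehicle wells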
Conditions: growth OD

Measured: normalized growth

CCN(Cc1ccncc1)C(=O)C(CO)c1ccccc1 (stereo unspecified)
inactive: S. cerevisiae deletion strains, locus YJR075W, strain HOC1, stronger effect = lower value 0.989 | S. cerevisiae deletion strains, locus YKL009W, strain mrt4, stronger effect = lower value 1.01 | S. cerevisiae deletion strains, locus YKL068W, stronger effect = lower value 0.982 | S. cerevisiae deletion strains, locus YKL085W, strain MDH1 (second series), stronger effect = lower value 0.977 | S. cerevisiae deletion strains, locus YKL085W, strain MDH1, stronger effect = lower value 0.977 | S. cerevisiae deletion strains, locus YKL160W, strain elf1, stronger effect = lower value 1.02 | S. cerevisiae deletion strains, locus YKL190W, strain CNB1, stronger effect = lower value 0.992 | S. cerevisiae deletion strains, locus YKR001C, strain vps1, stronger effect = lower value 0.999 | S. cerevisiae deletion strains, locus YKR026C, strain gcn3, stronger effect = lower value 1.04 | S. cerevisiae deletion strains, locus YKR091W, strain srl3, stronger effect = lower value 1.02 | S. cerevisiae deletion strains, locus YLL001W, strain dnm1, stronger effect = lower value 1.02 | S. cerevisiae deletion strains, locus YLL026W, stronger effect = lower value 1.03 | S. cerevisiae deletion strains, locus YLL041C, strain sdh2, stronger effect = lower value 1.02 | S. cerevisiae deletion strains, locus YLR027C, strain aat2, stronger effect = lower value 1.02 | S. cerevisiae deletion strains, locus YLR039C, strain RIC1, stronger effect = lower value 0.977 | S. cerevisiae deletion strains, locus YLR058C, strain SHM2, stronger effect = lower value 0.998 | S. cerevisiae deletion strains, locus YLR102C, strain apc9, stronger effect = lower value 0.991 | S. cerevisiae deletion strains, locus YLR113W, strain HOG1, stronger effect = lower value 0.988 | S. cerevisiae deletion strains, locus YLR221C, strain rsa3, stronger effect = lower value 1.03 | S. cerevisiae deletion strains, locus YLR258W, strain gsy2, stronger effect = lower value 1.05 | S. cerevisiae deletion strains, locus YLR262C, strain YPT6 (second series), stronger effect = lower value 1.07 | S. cerevisiae deletion strains, locus YLR262C, strain YPT6, stronger effect = lower value 1.01 | S. cerevisiae deletion strains, locus YLR268W, strain sec22, stronger effect = lower value 0.954 | S. cerevisiae deletion strains, locus YLR320W, strain mms22, stronger effect = lower value 1.02 | S. cerevisiae deletion strains, locus YLR330W, strain CHS5, stronger effect = lower value 0.991 | S. cerevisiae deletion strains, locus YLR342W, strain FKS1 (second series), stronger effect = lower value 1.05 | S. cerevisiae deletion strains, locus YLR342W, strain FKS1, stronger effect = lower value 1.02 | S. cerevisiae deletion strains, locus YLR357W, strain rsc2, stronger effect = lower value 1.04 | S. cerevisiae deletion strains, locus YLR370C, strain arc18, stronger effect = lower value 1.03 | S. cerevisiae deletion strains, locus YLR371W, strain rom2, stronger effect = lower value 0.989 | S. cerevisiae deletion strains, locus YLR384C, strain iki3, stronger effect = lower value 1.03 | S. cerevisiae deletion strains, locus YLR418C, strain cdc73, stronger effect = lower value 0.995 | S. cerevisiae deletion strains, locus YML016C, strain PPZ1, stronger effect = lower value 1 | S. cerevisiae deletion strains, locus YML032C, strain rad52, stronger effect = lower value 0.978 | S. cerevisiae deletion strains, locus YML120C, strain ndi1, stronger effect = lower value 1.03 | S. cerevisiae deletion strains, locus YML124C, strain tub3, stronger effect = lower value 0.997 | S. cerevisiae deletion strains, locus YMR058W, strain fet3, stronger effect = lower value 1.02 | S. cerevisiae deletion strains, locus YMR078C, strain ctf18, stronger effect = lower value 0.999 | S. cerevisiae deletion strains, locus YMR125W, strain sto1, stronger effect = lower value 1.03 | S. cerevisiae deletion strains, locus YMR129W, stronger effect = lower value 1.02 | S. cerevisiae deletion strains, locus YMR205C, strain PFK2, stronger effect = lower value 1.05 | S. cerevisiae deletion strains, locus YMR223W, strain ubp8, stronger effect = lower value 1.02 | S. cerevisiae deletion strains, locus YMR231W, strain pep5, stronger effect = lower value 1.03 | S. cerevisiae deletion strains, locus YMR263W, strain SAP30, stronger effect = lower value 0.999 and 1 | S. cerevisiae deletion strains, locus YMR307W, strain GAS1, stronger effect = lower value 1.05 and 1.01 | S. cerevisiae deletion strains, locus YNL067W, strain RPL9B, stronger effect = lower value 0.98 | S. cerevisiae deletion strains, locus YNL071W, strain lat1, stronger effect = lower value 1.03 | S. cerevisiae deletion strains, locus YNL128W, strain TEP1, stronger effect = lower value 0.985 | S. cerevisiae deletion strains, locus YNL153C, strain GIM3, stronger effect = lower value 0.992 | S. cerevisiae deletion strains, locus YNL175C, strain NOP13, stronger effect = lower value 0.995 | S. cerevisiae deletion strains, locus YNL183C, strain NPR1, stronger effect = lower value 0.944 | S. cerevisiae deletion strains, locus YNL197C, strain WHI3, stronger effect = lower value 1.02 | S. cerevisiae deletion strains, locus YNL209W, strain ssb2, stronger effect = lower value 1.04 | S. cerevisiae deletion strains, locus YNL224C, strain SQS1, stronger effect = lower value 1 | S. cerevisiae deletion strains, locus YNL233W, strain BNI4, stronger effect = lower value 1 | S. cerevisiae deletion strains, locus YNL248C, strain rpa49, stronger effect = lower value 1.02 | S. cerevisiae deletion strains, locus YNL250W, strain rad50, stronger effect = lower value 0.982 | S. cerevisiae deletion strains, locus YNL271C, strain bni1, stronger effect = lower value 0.982 | S. cerevisiae deletion strains, locus YNL298W, strain CLA4, stronger effect = lower value 1 | S. cerevisiae deletion strains, locus YNL307C, strain MCK1, stronger effect = lower value 0.994 | S. cerevisiae deletion strains, locus YNL322C, strain KRE1 (second series), stronger effect = lower value 1.03 | S. cerevisiae deletion strains, locus YNL322C, strain KRE1, stronger effect = lower value 0.992 | S. cerevisiae deletion strains, locus YNR049C, strain mso1, stronger effect = lower value 1.04 | S. cerevisiae deletion strains, locus YNR052C, strain pop2, stronger effect = lower value 0.991 | S. cerevisiae deletion strains, locus YOL006C, strain TOP1, stronger effect = lower value 0.948 | S. cerevisiae deletion strains, locus YOL012C, strain htz1 0.82 | S. cerevisiae deletion strains, locus YOL147C, strain pex11, stronger effect = lower value 0.986 | S. cerevisiae deletion strains, locus YOR001W, strain rrp6, stronger effect = lower value 1.02 | S. cerevisiae deletion strains, locus YOR061W, strain CKA2, stronger effect = lower value 0.988 | S. cerevisiae deletion strains, locus YOR069W, strain VPS5, stronger effect = lower value 1 | S. cerevisiae deletion strains, locus YOR070C, strain gyp1, stronger effect = lower value 1.02 | S. cerevisiae deletion strains, locus YOR080W, strain dia2, stronger effect = lower value 1.03 | S. cerevisiae deletion strains, locus YOR083W, strain WHI5 (second series), stronger effect = lower value 1 | S. cerevisiae deletion strains, locus YOR083W, strain WHI5, stronger effect = lower value 1.01 | S. cerevisiae deletion strains, locus YOR106W, strain vam3, stronger effect = lower value 1.03 | S. cerevisiae deletion strains, locus YOR136W, strain idh2, stronger effect = lower value 0.997 | S. cerevisiae deletion strains, locus YOR144C, strain elg1, stronger effect = lower value 0.992 | S. cerevisiae deletion strains, locus YOR184W, strain ser1, stronger effect = lower value 1.01 | S. cerevisiae deletion strains, locus YOR231W, strain MKK1, stronger effect = lower value 0.987 | S. cerevisiae deletion strains, locus YOR265W, strain rbl2, stronger effect = lower value 1.02 | S. cerevisiae deletion strains, locus YOR270C, strain vph1, stronger effect = lower value 1.05 | S. cerevisiae deletion strains, locus YOR290C, strain snf2, stronger effect = lower value 1.01 | S. cerevisiae deletion strains, locus YOR316C, strain cot1, stronger effect = lower value 0.984 | S. cerevisiae deletion strains, locus YPL051W, strain arl3, stronger effect = lower value 1.04 | S. cerevisiae deletion strains, locus YPL055C, strain LGE1, stronger effect = lower value 1 | S. cerevisiae deletion strains, locus YPL078C, strain atp4, stronger effect = lower value 1.02 | S. cerevisiae deletion strains, locus YPL106C, strain sse1, stronger effect = lower value 1.02 | S. cerevisiae deletion strains, locus YPL240C, strain hsp82, stronger effect = lower value 1.03 | S. cerevisiae deletion strains, locus YPL241C, strain CIN2, stronger effect = lower value 0.999 | S. cerevisiae deletion strains, locus YPL256C, strain CLN2, stronger effect = lower value 0.977 | S. cerevisiae deletion strains, locus YPR119W, strain clb2, stronger effect = lower value 0.987 | S. cerevisiae deletion strains, locus YPR141C, strain kar3, stronger effect = lower value 0.99 | S. cerevisiae deletion strains, locus YPR163C, strain tif3, stronger effect = lower value 0.982 | S. cerevisiae deletion strains, locus YPR167C, strain met16, stronger effect = lower value 0.973 | S. cerevisiae deletion strains, strain wtn01, stronger effect = lower value 0.991 | S. cerevisiae strains, strain wild type, stronger effect = lower value 0.995
